This is a sample that favours compounds with a hit; in the whole collection about 27% have one here.
CYP2C19 act = cytochrome P450 2C19 (human) activation; P33261; recombinant CYP2C19, luciferin-H EGE luminescence; stronger effect = higher value; 0 = fully inhibited enzyme, 1 = untreated enzyme; activation factor at 5 µM; 96,000 tested, under 10 active; AID 1025;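 active means activation factor of at least 2 at 5 µM in the primary screen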;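 further: 0 = wells with 2.5 mM tranylcypromine and 1 = vehicle-only wells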
CYP2C9 inhib = inhibitors of human CYP2C9 | 96,000 compounds, 20% hits | CYP2C9 Supersomes, luciferin-H conversion, luminescence | inhibition, % at 5 µM | P11712;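 active means blocking of liver enzyme CYP2C9 beyond about 50% at 5 µM, limit read from the data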
Target sequence (P11712 whole entry, looked up): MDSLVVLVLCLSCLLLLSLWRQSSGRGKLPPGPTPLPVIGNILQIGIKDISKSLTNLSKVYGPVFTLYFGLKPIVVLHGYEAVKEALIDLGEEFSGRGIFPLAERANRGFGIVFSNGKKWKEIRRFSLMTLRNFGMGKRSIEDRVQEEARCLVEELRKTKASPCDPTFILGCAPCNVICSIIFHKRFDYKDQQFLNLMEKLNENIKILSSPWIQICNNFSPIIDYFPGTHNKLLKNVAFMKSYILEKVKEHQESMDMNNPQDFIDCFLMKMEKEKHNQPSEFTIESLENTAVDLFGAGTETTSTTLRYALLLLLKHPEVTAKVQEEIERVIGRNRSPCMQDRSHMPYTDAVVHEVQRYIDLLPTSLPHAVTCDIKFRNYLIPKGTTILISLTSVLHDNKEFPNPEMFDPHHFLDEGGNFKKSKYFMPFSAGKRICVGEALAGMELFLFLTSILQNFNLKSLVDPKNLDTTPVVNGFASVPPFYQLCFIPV
Cav3 T inh = blocks human Cav3.2 T-type calcium channel. O95180. Cav3.2-expressing cells, Fluo-4 calcium fluorescence FDSS; stronger effect = lower value. B-score at 10 µM. 100,000 compounds, 4% hits;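 active means single-dose well whose peak fluorescence ratio is a statistical outlier from its plate by either plate-standardised score or position-corrected B-score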
CYP2C9 act = CYP2C9 (human) activation | recombinant CYP2C9, luciferin-H conversion, luminescence; stronger effect = higher value; factor 1 = untreated enzyme, 0 = blocked | activation factor at 5 µM | 96,000 compounds, 1.4% hits | P11712 | AID 1024;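 active means activation factor of 2 or more for CYP2C9 at a 5 µM dose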;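 further: 0 = sulfaphenazole-blocked wells and 1 = vehicle-only wells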
CYP2C19 inhib = inhibitors of human CYP2C19; CYP2C19 Supersomes, luciferin-H EGE luminescence, 30 min; AID 778; P33261; 96,000 compounds, 21% hits; inhibition, % at 5 µM;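 active means CYP2C19 inhibition above a set limit at 5 µM in the primary screen, cut at about 50% in these data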;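 further: plate controls were negative control wells for no effect and 2.5 mM tranylcypromine positive control for full effect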
* = called active by the depositor; · = not tested or not shown.

SMILES	CYP2C19 act	CYP2C9 inhib	Cav3 T inh	CYP2C9 act	CYP2C19 inhib
COC(=O)NCC(c1cccnc1)N1CCN(c2ccccc2)CC1 (stereo not given)	·	·	0.19	·	·
CCN1C=C(Cc2ccccc2C)C2=C(C1)C(c1ccccc1C)C(C#N)=C(N)O2 (stereo not given)	0.1	99*	-0.32	0	85*
COc1ccc(/C=C2\SC(c3ccc(C)cc3)=NC2=O)cc1OC	0.9	25	-1.3	0.7	11
COCCN1CCN(C(=O)c2ccc3c(c2)S(=O)(=O)c2ccccc2C3=O)CC1	·	·	0.93	·	·
CC(C)C(NS(=O)(=O)c1ccc2c(c1)oc(=O)n2C)C(=O)N1CCN(Cc2ccccc2)CC1 (stereo not given)	0.8	13	0.58	0.9	20
COC(=O)c1c(CSc2cccc(C)c2)noc1C(=O)NCc1ccco1	0.2	78*	-1.4	0.2	82*
COc1cccc(C2C3=C(CCCC3=O)Nc3nc(-c4cc(OC)c(OC)c(OC)c4)nn32)c1 (stereo not given)	0.4	50	0.84	0.5	62*
COc1ccccc1-n1c(C)nc(=O)c(-c2ccccc2)c1C	0.2	7	1.4	0.9	78*
CNC(=O)c1ccccc1S(=O)(=O)c1ccccc1C#N	0.9	10	0.6	0.9	13
Cn1c(SCc2ccccc2Cl)nnc1-c1cnccn1	0.2	9	0.76	0.9	77*
COc1cc(OC)nc(NC(=O)CSc2nc3ccccc3o2)n1	0.1	-19	0.8	1.2	86*
COC(=O)c1ccc(C23CC4(C2)[C@H](CN(Cc2ccc(C(F)(F)F)cc2)[C@@H]4c2ccccc2)C3c2ccc(Cl)nc2)cc1 (stereo not given in full)	·	·	0.091	·	·
Cc1noc(C)c1COC(=O)[C@H](C)NS(=O)(=O)c1ccc(Cl)c(Cl)c1	0	62*	-0.58	0.4	98*
O=C(Nc1ccsc1C(=O)N1CCCCCC1)c1ccccc1	0.5	26	0.21	0.7	46
CC1CCN(C(=O)COC(=O)c2ccc(Br)o2)CC1	0.4	3	0.47	1	60*
CCCCCC(=O)Nc1cccc(C2=NOC3(C2)C[C@@H](C(N)=O)N(C(=O)CC(c2ccccc2)c2ccccc2)C3)c1 (stereo not given in full)	·	·	-1.8	·	·
O=C(CSc1nnc(-c2ccco2)n1CC1CCCO1)NC1CCCC1 (stereo not given)	0.5	-23	-0.89	1.2	54*
CC[C@@H](C)C(NC(=O)OC(C)(C)C)c1cn([C@@H](Cc2cc3ccccc3[nH]2)C(=O)N2CCN(C(=O)OC(C)(C)C)CC2)nn1 (stereo not given in full)	·	·	-1.9	·	·
COc1cc(C(=O)Nc2nnc(CC(=O)N3CCOCC3)s2)cc(OC)c1OC	1.1	19	0.086	0.8	-6
CC(=O)Nc1ccc(NC(=O)CN2CCN(c3cccc(C(F)(F)F)c3)CC2)cc1	0.9	17	0.92	0.8	14
CC(C)C(NS(=O)(=O)c1cccc2nsnc12)C(=O)NCc1ccc2c(c1)OCO2 (stereo not given)	0.6	59*	0.038	0.4	44
CC(=O)N1CCc2cc(S(=O)(=O)NCCC(=O)NC3CCCc4ccccc43)ccc21 (stereo not given)	0.9	17	0.73	0.8	9
O=C(Nc1nccs1)c1cccc(NC(=O)c2ccco2)c1	·	·	-0.4	·	·
CCOc1ccc(NC(=O)Cn2nnc(C(=O)NCCc3ccc(OC)c(OC)c3)c2N)cc1	0.7	79*	-0.7	0.2	32
CC(C)(C)NC(=O)CN(C(=O)Cn1nnc(-c2ccccc2F)n1)c1cccc2c1CCCC2	0.4	88*	-3.1*	0.1	57*
SMILES	CYP2C19 act	CYP2C9 inhib	Cav3 T inh	CYP2C9 act	CYP2C19 inhib
Nc1nc(Nc2ccc(Cl)cc2Cl)nc(C(F)(F)F)n1	0.8	18	·	0.8	16
Cc1c(N2C(=O)c3ccccc3C2=O)c(=O)n(-c2ccccc2)n1C	1.1	-6	-0.57	1.1	-11
Cn1c(Cl)c(/C=N/OC(=O)c2cccc(Cl)c2)c2ccccc21	1	-60	-1.5	1.6	3
Cc1[nH]cnc1CSCCN	1.1	74*	·	0.3	-6
COc1ccccc1N1CCN(C(=O)CSc2nnc(NC(=O)C3CCC3)s2)CC1	0.5	82*	0.89	0.2	51*
O=C(CSc1ncnc2c1oc1ccccc12)N1CCc2ccccc2C1	0.9	18	·	0.8	12
CCOC(=O)N1CCN(CCC(=O)Nc2ccc(C)c(Br)c2)CC1	0.8	15	·	0.9	21
COC(=O)C(OC(=O)c1ccc(OC)cc1)C(=O)OC	·	·	-0.5	·	·

From PubChem
